Laboratory results as given in PubChem BioAssay AID493026 (Johns Hopkins Ion Channel Center, 2011).
Screen size: about 1,000 compounds; about 150 (15%) were called active.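 The calls were made as follows: active = activity change at least 3 SD of negative controls below their mean in both duplicate wells; inactive = the rest.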 The full list was thinned out, with actives kept by preference.

Each compound was assayed against Potassium voltage-gated channel subfamily KQT member 1 (Homo sapiens) (UniProt P51787) (assay: KCNQ1 thallium flux decrease by hits – cell-based, FluxOR thallium flux, counter-screen for KCNQ2 inhibitor project (AID 493026;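 also: CHO cells stably transfected with KCNQ1 and depolarized by potassium stimulus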;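 as to activity change, negative = inhibition: peak minus minimum fluorescence over baseline after thallium addition; 0% = vehicle negative control and -100% = blank without thallium stimulus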)). Settings: KCNQ1-expressing cells, FluxOR thallium flux fluorescence, at 10 µM; active compounds read low.
Chain of Potassium voltage-gated channel subfamily KQT member 1 (Homo sapiens) (P51787 whole entry, looked up): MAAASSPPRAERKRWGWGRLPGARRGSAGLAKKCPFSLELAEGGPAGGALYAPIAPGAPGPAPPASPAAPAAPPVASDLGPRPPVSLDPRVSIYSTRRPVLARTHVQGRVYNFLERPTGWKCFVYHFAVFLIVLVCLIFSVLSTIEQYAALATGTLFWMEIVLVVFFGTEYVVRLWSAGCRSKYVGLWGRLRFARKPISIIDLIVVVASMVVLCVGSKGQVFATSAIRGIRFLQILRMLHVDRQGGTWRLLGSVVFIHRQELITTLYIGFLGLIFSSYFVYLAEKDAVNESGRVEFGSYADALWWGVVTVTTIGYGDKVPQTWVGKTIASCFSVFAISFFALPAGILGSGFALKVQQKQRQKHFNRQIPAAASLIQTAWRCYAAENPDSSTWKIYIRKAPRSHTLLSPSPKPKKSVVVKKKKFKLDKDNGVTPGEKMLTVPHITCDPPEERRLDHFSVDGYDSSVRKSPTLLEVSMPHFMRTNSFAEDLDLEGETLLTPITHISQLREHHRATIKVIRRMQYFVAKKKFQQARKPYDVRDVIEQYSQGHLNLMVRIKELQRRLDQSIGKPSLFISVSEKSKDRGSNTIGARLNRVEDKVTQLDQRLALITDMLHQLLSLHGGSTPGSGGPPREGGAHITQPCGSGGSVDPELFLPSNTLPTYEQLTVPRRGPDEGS
With CC(C(=O)NCC1CCCCC1)N(C)Cc1cccc(Cl)c1 (stereo unspecified) the activity change, negative = inhibition was -42.5% (active).
Cc1ccc(N2C(=O)C3C(c4ccccc4)(C2=O)C3(c2ccccc2)c2ccccc2)cc1 (stereo unspecified) was tested, and the activity change, negative = inhibition was “inactive”.
In the case of O=C(OCC(=O)N(CCc1ccccc1)Cc1ccccc1)c1ccccc1[N+](=O)[O-], the activity change, negative = inhibition is reported as “inactive”.
In the case of O=C(Nc1ccccc1Cl)/C(Cl)=C(\Cl)S(=O)c1ccccc1 (stereo unspecified), the activity change, negative = inhibition is reported as “inactive”.
CCc1ccccc1NC(=O)/C(=C/c1ccccc1)c1ccccc1 was tested, and the activity change, negative = inhibition was -27% (active).
In the case of CSCc1cc(N(C)C)nc(SCc2ccc(Cl)cc2Cl)n1, the activity change, negative = inhibition is reported as “inactive”.
With C=CS(=O)c1sc(Cl)c(N2CCOCC2)c1[N+](=O)[O-] (stereo unspecified) the activity change, negative = inhibition was -35% (active).
For CC(NC(=S)NNS(=O)(=O)c1ccc(C(C)(C)C)cc1)c1ccccc1 (stereo unspecified), the activity change, negative = inhibition was “inactive”.
Cc1ccccc1N1CCN(CC(=O)NCc2ccc(Cl)cc2)CC1 was tested, and the activity change, negative = inhibition was “inactive”.
For CCc1ccc(-c2cc(C(=O)NCc3ccco3)c3ccccc3n2)s1, the activity change, negative = inhibition was “inactive”.
In the case of CC(C)N(C(=O)CSc1nc(COc2ccccc2)nc2ccccc12)C(C)C, the activity change, negative = inhibition is reported as -44% (active).
With CCOC(=O)C(C)Sc1nc2ccccc2c(=O)n1CC1CCCCC1 (stereo unspecified) the activity change, negative = inhibition was -33.5% (active).
For Cc1ccccc1C(=O)Nc1ccccc1Sc1ccccc1, the activity change, negative = inhibition was “inactive”.
For Cc1ccc(C(=O)c2c(NC(=O)c3ccccc3)sc(C)c2C)cc1, the activity change, negative = inhibition was “inactive”.
In the case of Fc1ccc2[nH]c3c(N4CCSCC4)ncnc3c2c1, the activity change, negative = inhibition is reported as “inactive”.
For CC(C)[C@H](NC(=O)OCc1ccccc1)C(=O)OCc1ccccc1, the activity change, negative = inhibition was “inactive”.
COc1cccc(COc2ccc(N(C)S(=O)(=O)c3ccccc3)cc2)c1 was tested, and the activity change, negative = inhibition was “inactive”.
In the case of CN(Cc1ccccc1F)C(=O)C(Cc1ccccc1)NC(=O)c1ccccc1 (stereo unspecified), the activity change, negative = inhibition is reported as “inactive”.
For COc1ccc(CN(C)C(C)C(=O)NC2CCCc3ccccc32)cc1 (stereo unspecified), the activity change, negative = inhibition was “inactive”.
In the case of COC(=O)C1=C(C)N(C(C)c2ccccc2)C(=O)/C1=C\c1ccco1 (stereo unspecified), the activity change, negative = inhibition is reported as “inactive”.
Cc1ccc(C2=Nc3c(ccc4ccccc34)C(c3ccncc3)=NN2)cc1 was tested, and the activity change, negative = inhibition was “inactive”.
Cc1ccc(C(C)C)cc1OCC(=O)Nc1ccccc1N1CCCC1 was tested, and the activity change, negative = inhibition was “inactive”.
With CCc1ccc2ncc(C(=O)c3ccccc3)c(N3CCOCC3)c2c1 the activity change, negative = inhibition was “inactive”.
In the case of CCc1ccc(-c2nn(-c3ccccc3)cc2CSC(=N)N)cc1, the activity change, negative = inhibition is reported as -39.5% (active).
In the case of CC(C)C(NC(=O)OCc1ccccc1)C(=O)OCC(=O)N1C(C)CCCC1C (stereo unspecified), the activity change, negative = inhibition is reported as “inactive”.
For CCOC(=O)N1CCC(N(CCOC)C(=O)Nc2ccc(C)c(C)c2)CC1, the activity change, negative = inhibition was -30.5% (active).
For C=CCn1c(SCC(=O)/C(C#N)=C(\C)N)nc2sc(C)c(C)c2c1=O, the activity change, negative = inhibition was “inactive”.
For Cc1nc2ccccc2c(-c2ccccc2)c1C(=O)c1ccccc1, the activity change, negative = inhibition was “inactive”.
For COc1ccc(Cl)cc1NC(=O)CN(C)Cc1ccc(OC)c(OC)c1, the activity change, negative = inhibition was “inactive”.
For Cc1cccc(C(=O)OC(C)C(=O)NC2CCCc3ccccc32)c1O (stereo unspecified), the activity change, negative = inhibition was “inactive”.
In the case of O=C(Nc1ccc(Cl)c(Cl)c1)N1CC=C(c2ccccc2)CC1, the activity change, negative = inhibition is reported as “inactive”.
